Assay [1] concerns Zika virus NS2B-NS3 protease (linked construct). The assay is described as follows: Confirmatory screen NINDS AMC qHTS for Zika virus inhibitors (AID 1347152). Further: nearly all actives have a fitted effect of over 70% in size. Further: potency means the concentration at half of the fitted maximal effect. The following applies: Purified linked NS2B-NS3, AMC substrate fluorescence; series mostly up to 56.6 µM. The gist of the method: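 Linked NS2B-NS3 1 nM, Tris pH 8.0/0.01% Tween 20; cpd 15 min RT dark; + Nle-KRR-AMC 10 µM (Km 18.3 µM); read 0 and 15 min, 340/450 nm; %inh vs controls, 4-param Hill.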
In general terms: qHTS replaces the single test concentration by a dilution series.

Assay [2] deals with Zika virus NS2B-NS3 protease (unlinked complex). The assay can be described thus: Confirmatory screen GU AMC qHTS for Zika virus inhibitors (AID 1347153).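 Further: enzyme at 25 nM with substrate at 10 µM below its Km of 18.3 µM; potency means the concentration at half of the fitted maximal effect; nearly all actives have a fitted effect of over 70% in size.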 To be noted: Recombinant NS2B-NS3 protease, AMC substrate fluorescence; series mostly up to 111 µM. The gist of the method: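 Compounds were preincubated 15 min at room temperature with 25 nM noncovalent NS2B-NS3 protease at pH 8.0; AMC substrate added at 10 microM and 15-min fluorescence gain (340/450 nm) converted to percent inhibition, fitted 4-parameter.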

A short description of assay [3]: Confirmatory screen GU Rhodamine qHTS for Zika virus inhibitors qHTS (AID 1347157). Further: nearly all actives have a fitted effect of over 70% in size. Further: potency means the concentration at half of the fitted maximal effect. The following applies: purified enzyme assay, Rhodamine110 substrate fluorescence, 15 min; series mostly up to 114 µM. The gist of the method: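 Unlinked NS2B/NS3, 25 nM; Rhod110 peptide, 1.5 microM; compounds, up to 114 microM. Reaction run 15 min at RT in 10 mM Tris-HCl pH 8.0, 0.01% Tween 20; kinetic fluorescence change fitted with a 4-parameter Hill model.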

Assay [4] concerns Zika virus NS2B-NS3 protease (unlinked complex). The assay is described as follows: Primary screen GU Rhodamine qHTS for Zika virus inhibitors: Unlinked NS2B-NS3 protease assay (AID 1347159). Further: nearly all actives have a fitted effect of over 60% in size. Further: potency means the concentration at half of the fitted maximal effect. The following applies: Recombinant ZIKV NS2B-NS3 protease, Rhodamine110 substrate fluorescence; series mostly up to 107 µM. The gist of the method:
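Percent inhibition derives from the 15-min fluorescence change (ex 480, em 540 nm), normalized to no-enzyme and no-inhibitor wells. Reactions contained 25 nM NS2B-NS3 complex and 1.5 microM substrate in 10 mM Tris-HCl pH 8.0.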

The subject of assay [5] is Zika virus NS2B-NS3 protease (linked construct). The assay is described as follows: Primary screen NINDS Rhodamine qHTS for Zika virus inhibitors (AID 1347160). Further: nearly all actives have a fitted effect of over 55% in size. Further: potency means the concentration at half of the fitted maximal effect. To be noted: purified NS2B-NS3 protease, Rhodamine110 substrate fluorescence; series mostly up to 33.1 µM. The gist of the method: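 In 10 mM Tris-HCl pH 8.0 containing 0.01% Tween 20, linked NS2B-NS3 protease (25 nM final) is exposed to test compounds for 15 min. Cleavage of 1.5 microM Rhodamine110 substrate is tracked by fluorescence over 15 min.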

Assay [6] is described as follows: Confirmatory screen NINDS Rhodamine qHTS for Zika virus inhibitors (AID 1347161). Further: nearly all actives have a fitted effect of over 60% in size. Further: potency means the concentration at half of the fitted maximal effect. The following applies: purified enzyme assay, Rhodamine110 substrate fluorescence, 15 min; series mostly up to 114 µM. The gist of the method:
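qHTS dose-response: 25 nM linked protease, pH 8.0 Tris/Tween buffer, cpd titration, 15 min RT preinc, 1.5 microM Rhod110 peptide, 15 min reaction (~15% conversion), Ex480/Em540; 4-parameter Hill fit.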

The subject of assay [7] is Zika virus NS2B-NS3 protease (linked). The assay is described as follows: 384 well plate NINDS AMC confirmatory qHTS for Zika virus inhibitors (AID 1347163). Further: nearly all actives have a fitted effect of over 50% in size. Further: potency means the concentration at half of the fitted maximal effect. To be noted: Recombinant NS2B-NS3 protease, Ac-VKTGKR-AMC fluorescence; series mostly up to 100 µM. The gist of the method:
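Linked protease 5/30/60 nM final; cpds up to 1 mM final, ~15 min preinc. Substrate Ac-VKTGKR-AMC 30 microM final. RT, dark, 25 min; FI ex 355/em 460; normalized to no-enzyme/no-inhibitor ctrls.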

In assay [8] the test system is Zika virus NS2B-NS3 protease (linked construct). The assay is described as follows: 384 well plate NINDS Rhodamine confirmatory qHTS for Zika virus inhibitors (AID 1347164). Further: nearly all actives have a fitted effect of over 65% in size. Further: potency means the concentration at half of the fitted maximal effect. The following applies: rhodamine-110 peptide substrate fluorescence; series mostly up to 100 µM. The gist of the method: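 Fluorescence read at ex 485 nm/em 538 nm, 25 min after adding 10 microM Ac-LKRR-Rd substrate at room temperature in the dark; signal normalized to no-enzyme and no-inhibitor controls. Enzyme final 5, 30 or 60 nM; compounds, ~15 min preincubation.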

Assay [9] is described as follows: Vero cells viability qHTS for Zika virus inhibitors (AID 1347167). To be noted: cytotoxicity counter-screen (Zika); series mostly up to 45.9 µM. The gist of the method: (§1)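 Counter-screen for cytotoxicity of hits from NS2B-NS3 protease qHTS. Overnight-attached cells (2.5 x 10^5 cells/mL, DMEM/4% FBS) were dosed in titration, incubated 24 to 48 hours, then assayed by CellTiter Glo.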

Assay [10] is described as follows: HepG2 cells viability qHTS for Zika virus inhibitors (AID 1347168). To be noted: Zika counter-screen; series mostly up to 45.9 µM. The gist of the method:
as §1

The nature of assay [11]: Tertiary RLuc qRT-PCR qHTS assay for Zika virus inhibitors (AID 1347169). Further: nearly all actives have a fitted effect of over 55% in size. Further: potency means the concentration at half of the fitted maximal effect. To be noted: infected Vero cells, reporter luminescence, 48-72 h; series mostly up to 45.9 µM. The gist of the method: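 Luminescence read-out: live-cell Renilla luciferase substrate applied to infected Vero cells, signal measured after 1-1.5 hrs. Cells had received compound before ZIKV-RLuc (Cambodian strain, MOI 1-2) infection and were incubated 48-72 hrs at 37 degrees C.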
Background: In qPCR the cycle at which signal appears reflects the starting amount.

For assay [12], the system named is Zika virus NS2B-NS3 protease. The assay is described as follows: Primary screen GU AMC qHTS for Zika virus inhibitors (AID 1347154). Further: nearly all actives have a fitted effect of over 70% in size. To be noted: Zika NS2B-NS3 unlinked protease, AMC fluorogenic substrate; series mostly up to 54.1 µM. The gist of the method:
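Unlinked Zika NS2B hydrophilic domain/NS3 protease domain noncovalent complex (25 nM final) in 10 mM Tris-HCl pH 8.0, 0.01% Tween 20, with AMC peptide substrate. Fluorescence (ex 340, em 450 nm) change over 15 min, room temperature; percent inhibition fitted to 4-parameter Hill equation.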

A short description of assay [13]: ZIKV-mCherry secondary qHTS for Zika virus inhibitors (AID 1347158). Further: top concentration of the series differs between compounds. The following applies: Vero cells, ZIKV-mCherry infection imaging, 48-72 h; series mostly up to 49.2 µM. The gist of the method:
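Vero cells, 5,000/well, plated overnight at 37 °C, then compound added and infected with recombinant ZIKV-mCherry at MOI 1 for 48-72 h. PFA-fixed, Hoechst nuclear stain, high-content imaging; cells with mCherry intensity above 450 RFU scored infected, reported as percent infection.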

Results filed as inconclusive are left out. Active and inactive are the calls of the source. The call rests on the fitted dose curve; in most records, active means well fitted curve in the direction sought with a large enough effect; inconclusive means small, poorly fitted or top-dose-only effect, or another doubt; inactive means no such curve, though single readings can be large; an effect the other way counts as inactive or inconclusive. Where a SMILES comes first, the peptide text is derived from it. The star is where a group is joined. Hexanoyl = CCCCCC(=O)*

For the molecule `O=C(Nc1ccccc1)Nc1ccc(-c2ccc(C(=O)C3CCCC3C(=O)O)cc2)cc1` (configuration not stated), the Potency was 27.8 µM (active) in assay [1]; 35 µM (active) in assay [2]; 4.94 µM (active) in [3]; 5.01 µM (active) in assay [4]; 3.55 µM (active) in assay [5]; 3.93 µM (active) in [6]. The Potency in [8] was 11.2 µM (active). The Potency entry in [7] and in assay [11] was “inactive” in each case. Further, the call in [9] and in assay [10] was inactive.
Turning to `O=C(/C=C/c1ccccc1)OC[C@H]1O[C@@H](OC(=O)c2cc(O)c(O)c(O)c2)[C@H](O)[C@@H](O)[C@@H]1O`, the Potency is 2.15 µM (active) in [3], 3.98 µM (active) in assay [4] and 3.41 µM (active) in assay [6]. Further, the Potency entry in assay [5] and in [11] was “inactive” throughout.
For `C=CC1(C)C=C2CC[C@H]3[C@@](C)(C(=O)O)CCC[C@]3(C)C2CC1` (some centres not stated), the Potency in assay [3] was 15.3 µM (active); in assay [4] it was 7.94 µM (active); in [5] it was 3.55 µM (active); in [6], 9.67 µM (active); in [7], 70.8 µM (active); in assay [8], 20 µM (active). The call in assay [9] and in [10] was inactive.
As for `CC1(C)CC=C(c2cnc3ccccc3c2)c2cc(C(=O)Nc3ccc(C(=O)O)cc3)ccc21`, the Potency in assay [1] is 17.5 µM (active); in [2] it was 15.6 µM (active); in assay [3], 2.78 µM (active); in [4], 1.78 µM (active); in assay [5] it was 3.16 µM (active); in [6] it was 1.97 µM (active). The Potency result in assay [8] and in assay [11] was “inactive” each time. Besides, the call in [9] and in assay [10] was inactive.
With `COc1cc(C)c(C(=O)OC2C(C)OC(OC3CCC(C)C4C3C=C(C)C3/C(C)=C\CC/C(C)=C/C5(C)C=C(C(=O)O)C(C)CC56OC(=O)/C(=C(\O)C34C)C6=O)C(O)C2O)c(OC)c1` (configuration not stated), the Potency in assay [1] is 9.37 µM (active); in [2] it was 9.37 µM (active); in assay [3], 2.64 µM (active); in assay [4] it was 1.26 µM (active); in [5], 2.47 µM (active); in [6] it was 1.32 µM (active). The molecule was classed as inactive in [9] and in assay [10].
As for `Cc1ccc([C@@H]2CC=C(C(=O)O)[C@H](c3ccc(C(C)(C)C)cc3)N2S(=O)(=O)c2ccc(C)cc2)cc1`, the Potency in [1] was 15.6 µM (active); in assay [2] it was 19.7 µM (active); in assay [3] it was 3.12 µM (active); in [4], 2.51 µM (active); in assay [5], 2.24 µM (active); in assay [6] it was 2.78 µM (active). Also, the values for the Potency in assay [7], in assay [8] and in [11] were 3.55 µM (active), 4.47 µM (active) and 18.6 µM (active), respectively. The outcome in assay [9] and in [10] was inactive.
`COc1cc(CCCO)ccc1O[C@@H]1O[C@H](CO)[C@@H](O)[C@H](O)[C@H]1O`: the Potency in assay [3] and in assay [6] was 34.3 µM (active) in each case. Moreover, the Potency result in [4] and in assay [11] was “inactive” throughout.
Take `O=C(O)C1(c2ccc(-c3ccc(Cl)c(Cl)c3)c(F)c2)CC1`: the Potency in assay [1] was 44.1 µM (active); in assay [2] it was 44.1 µM (active); in [3], 11.1 µM (active); in assay [4] it was 7.94 µM (active); in assay [5] it was 8.91 µM (active); in assay [6] it was 6.98 µM (active). In addition, the Potency in assay [7] was 14.1 µM (active). Further, the molecule was called inactive in [9] and in assay [10]. The Potency entry in [11] was “inactive”.
`C=C1C2CCC3CC2(CC(O)C2(O)C1CC(OC1OC(CO)C(O)C(O)C1O)C2(C)C)CC3(C)O` (configuration not stated): the Potency entry in [1] and in assay [11] was “inactive” in each case. For the same molecule, the Potency in [4] is 20 µM (active); in assay [5], 8.91 µM (active); in assay [6], 9.61 µM (active); in assay [7] it was 35.5 µM (active); in [8], 0.501 µM (active). Also, the result in assay [9] and in assay [10] was inactive.
Consider `O=S(=O)(O)c1ccc(Nc2ncnc3c2ncn3[C@@H]2O[C@H](CO)[C@@H](O)[C@H]2O)cc1`, for which the result in assay [12] was inactive. Further, the Potency entry in assay [4] and in assay [5] was “inactive” each time.
`C=C1CCC2C(C)(C)CCC[C@]2(C)[C@H]1CC/C(C)=C/C(=O)O` (some centres not stated): the Potency in assay [1] was 44.1 µM (active); in assay [2], 39.3 µM (active); in assay [3] it was 11.1 µM (active); in [4], 3.55 µM (active); in assay [5] it was 5.62 µM (active); in assay [6] it was 4.94 µM (active). Moreover, in assay [7], the Potency was 2 µM (active). Besides, the molecule was classed as inactive in assay [9] and in assay [10]. Besides, the Potency entry in assay [11] is “inactive”.
Turning to `COc1cccc(OC)c1-c1cc(C(=O)N[C@@H](CC(C)C)C(=O)O)nn1-c1ccnc2cc(Cl)ccc12`, the Potency in [3] is 17.5 µM (active); in [5], 10 µM (active); in [6], 12.4 µM (active); in assay [7] it was 31.6 µM (active). The Potency result in [13], in [8] and in assay [11] was “inactive” each time. For the same molecule, the molecule was called inactive in [9] and in [10].
For the molecule `C/C=C/C=C/C=C/C(=O)O[C@@H]1[C@@H](OC)C2=C(C(=O)N(C(CCC(=O)O)C(=O)O)C2)[C@@]2(C)CCCC(C)(C)[C@H]12` (some centres not stated), the Potency was 24.2 µM (active) in assay [1]; 9.61 µM (active) in [2]; 4.82 µM (active) in assay [3]; 4.47 µM (active) in assay [4]; 7.08 µM (active) in assay [5]; 2.71 µM (active) in assay [6]. Also, the Potency was 2.24 µM (active) in assay [7] and 15.8 µM (active) in [8]. Further, the Potency result in [13] and in assay [11] was “inactive” throughout. Besides, the call in assay [9] and in assay [10] was inactive.
For `COc1ccc(C2C(C(=O)O)C(C(=O)O)C2c2ccc(OC)cc2O[C@@H]2O[C@H](CO)[C@@H](O)[C@H](O)[C@H]2O)c(O[C@@H]2O[C@H](CO)[C@@H](O)[C@H](O)[C@H]2O)c1` (some centres not stated), the Potency in assay [3] is 9.26 µM (active); in assay [4], 7.94 µM (active); in [6], 11.7 µM (active). Also, the Potency entry in assay [5] and in assay [11] was “inactive” throughout.
Consider `Cn1cc(-c2c[nH]c3ncnc(N4CCOCC4)c23)cn1`, for which the Potency result in assay [3], in assay [4] and in assay [6] was “inactive” each time.
Consider `CCCCCC(=O)N1CCC[C@H]1C(=O)N[C@@H](Cc1ccc(O)cc1)C(=O)OC` (Hexanoyl-Pro-Tyr-OMe), for which the Potency entry in [3], in assay [4], in assay [6] and in [11] was “inactive” in each case.

The values above are taken from PubChem BioAssay (NCATS).
